Reference: the supplement of paper PMC10849652
About 8,800 targets were measured; listed, in parts, are those with a hit and a random draw of the rest. About 0.5% of all pairs of compound and target were hits.

Columns and labels:
Assay in all cases: log2 fold change, soluble protein after heating vs DMSO (PISA); higher = thermal stabilisation; K562 lysate, 10 uM; active = over 0.2 and 3.5 SD of the protein, either way, in both replicates (recomputed)
[1] = compound: C1=CC=C(C=C1)[C@H](COC2=CC3=C(C=C2)NC(=O)N3)NC(=O)C4=CC=CN(C4=O)CC5=CC(=C(C=C5)F)F
Outline: (§1)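 Soluble protein was defined as the supernatant remaining after 21,000xg for 90 min, following pooling of heated aliquots and adjustment to 0.5% NP-40 at 4°C. Before that, crude K562 extract at 1 mg/mL protein in PBS pH 7.4 with 1 mM MgCl2 was treated with 10 μM compound for 30 min and heated for 3 min across 48°C-58°C. Quantification used TMTpro 16plex LC-MS/MS with channel sums equalised, and values are log-two fold changes in thermal stability relative to solvent controls from duplicates.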

[2] = compound: CC1=C(SC2=C1C(=N[C@H](C3=NN=C(N32)C)CC(=O)N)C4=CC=C(C=C4)Cl)C
Outline: as §1

[3] = compound: CC1=C2C(=CC=C1)N=C(N(C2=O)C3=CC=CC=C3C)CN4C=NC5=C(N=CN=C54)N
Outline: as §1

[4] = compound: Cc1sc2c(c1C)C(c1ccc(Cl)cc1)=N[C@@H](CC(=O)OC(C)(C)C)c1nnc(C)n1-2
Outline: as §1

[5] = compound: c1ccc([C@@H]2C[C@H]2NC2CCNCC2)cc1
Outline: as §1

Measured: log2 fold change

DLD (UniProt P09622)
UniProt P09622, sequence (P09622 whole entry, looked up): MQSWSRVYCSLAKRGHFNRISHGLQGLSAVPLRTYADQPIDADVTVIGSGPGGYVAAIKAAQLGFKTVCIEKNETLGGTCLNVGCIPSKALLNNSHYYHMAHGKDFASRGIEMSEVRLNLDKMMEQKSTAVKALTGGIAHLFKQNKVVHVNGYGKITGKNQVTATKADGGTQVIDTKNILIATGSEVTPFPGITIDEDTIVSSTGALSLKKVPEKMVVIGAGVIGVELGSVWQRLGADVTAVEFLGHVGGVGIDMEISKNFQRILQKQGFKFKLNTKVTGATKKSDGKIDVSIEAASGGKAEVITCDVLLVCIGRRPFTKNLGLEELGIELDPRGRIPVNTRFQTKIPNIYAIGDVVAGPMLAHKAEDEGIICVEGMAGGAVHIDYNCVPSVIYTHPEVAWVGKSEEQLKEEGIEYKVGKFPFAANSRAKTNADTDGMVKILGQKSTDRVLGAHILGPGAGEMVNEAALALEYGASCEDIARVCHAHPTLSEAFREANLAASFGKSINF
inactive: [1] 0.005 | [2] -0.017 | [3] 0.008 | [4] -0.022 | [5] -0.076

CHML (UniProt P26374)
UniProt P26374, sequence (P26374 whole entry, looked up): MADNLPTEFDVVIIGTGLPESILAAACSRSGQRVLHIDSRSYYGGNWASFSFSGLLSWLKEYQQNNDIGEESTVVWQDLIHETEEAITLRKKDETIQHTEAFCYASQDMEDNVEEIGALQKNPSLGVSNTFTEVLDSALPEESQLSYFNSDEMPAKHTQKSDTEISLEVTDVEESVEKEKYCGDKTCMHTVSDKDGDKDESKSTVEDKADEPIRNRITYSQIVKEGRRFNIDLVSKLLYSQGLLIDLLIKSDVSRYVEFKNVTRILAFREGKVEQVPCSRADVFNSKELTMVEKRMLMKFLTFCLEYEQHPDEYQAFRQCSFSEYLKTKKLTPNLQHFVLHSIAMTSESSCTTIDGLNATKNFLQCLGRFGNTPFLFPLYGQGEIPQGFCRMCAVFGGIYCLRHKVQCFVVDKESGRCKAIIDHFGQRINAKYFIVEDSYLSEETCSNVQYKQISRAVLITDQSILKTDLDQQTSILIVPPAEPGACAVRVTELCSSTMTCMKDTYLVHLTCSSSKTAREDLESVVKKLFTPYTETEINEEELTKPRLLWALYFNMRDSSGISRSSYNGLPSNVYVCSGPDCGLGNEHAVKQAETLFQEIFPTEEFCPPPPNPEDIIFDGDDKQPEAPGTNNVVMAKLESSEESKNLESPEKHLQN
inactive: [1] 0.011 | [2] -0.027 | [3] 0.01 | [4] 0.016 | [5] -0.03

DCTN1 (UniProt Q14203)
UniProt Q14203, sequence (Q14203 whole entry, looked up): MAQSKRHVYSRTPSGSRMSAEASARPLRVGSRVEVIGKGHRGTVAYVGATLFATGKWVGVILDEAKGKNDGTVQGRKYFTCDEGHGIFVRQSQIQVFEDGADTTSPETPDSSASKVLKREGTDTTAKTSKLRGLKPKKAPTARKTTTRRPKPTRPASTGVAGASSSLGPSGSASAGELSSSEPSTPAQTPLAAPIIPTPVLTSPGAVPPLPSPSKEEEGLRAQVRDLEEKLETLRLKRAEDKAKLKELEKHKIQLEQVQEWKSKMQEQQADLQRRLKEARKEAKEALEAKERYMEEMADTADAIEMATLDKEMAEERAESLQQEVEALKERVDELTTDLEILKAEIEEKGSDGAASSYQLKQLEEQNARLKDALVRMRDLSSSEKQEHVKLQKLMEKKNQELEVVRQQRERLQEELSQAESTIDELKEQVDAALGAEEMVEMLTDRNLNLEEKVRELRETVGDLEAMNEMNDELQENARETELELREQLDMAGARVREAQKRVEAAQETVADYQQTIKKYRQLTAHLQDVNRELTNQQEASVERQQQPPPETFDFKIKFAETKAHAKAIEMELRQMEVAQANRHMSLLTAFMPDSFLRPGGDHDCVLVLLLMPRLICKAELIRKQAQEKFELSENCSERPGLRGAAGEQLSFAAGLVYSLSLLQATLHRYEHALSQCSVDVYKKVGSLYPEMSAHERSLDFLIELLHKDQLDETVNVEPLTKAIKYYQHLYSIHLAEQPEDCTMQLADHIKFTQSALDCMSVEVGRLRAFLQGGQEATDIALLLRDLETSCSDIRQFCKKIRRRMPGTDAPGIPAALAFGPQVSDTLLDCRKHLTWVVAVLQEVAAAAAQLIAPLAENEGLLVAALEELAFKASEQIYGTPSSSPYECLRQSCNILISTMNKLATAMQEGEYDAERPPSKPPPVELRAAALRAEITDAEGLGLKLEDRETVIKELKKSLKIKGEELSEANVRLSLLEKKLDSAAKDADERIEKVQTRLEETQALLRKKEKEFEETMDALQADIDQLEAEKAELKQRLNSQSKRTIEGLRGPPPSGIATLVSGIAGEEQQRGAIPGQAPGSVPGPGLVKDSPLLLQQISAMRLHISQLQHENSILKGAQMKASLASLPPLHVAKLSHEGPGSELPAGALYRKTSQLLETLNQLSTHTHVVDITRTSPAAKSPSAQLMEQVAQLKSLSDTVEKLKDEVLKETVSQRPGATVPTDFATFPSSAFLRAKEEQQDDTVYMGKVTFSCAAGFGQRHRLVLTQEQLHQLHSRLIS
inactive: [1] -0.018 | [2] -0.017 | [3] -0.009 | [4] 0 | [5] 0.034

DDX4 (UniProt Q9NQI0)
inactive: [1] -0.047 | [2] 0.007 | [3] -0.004 | [4] 0.049 | [5] -0.265

CUL1 (UniProt Q13616)
inactive: [1] 0.017 | [2] -0.027 | [3] -0.007 | [4] 0.016 | [5] -0.001

DNM2 (UniProt P50570)
inactive: [1] -0.01 | [2] 0.038 | [3] 0.035 | [4] 0.05 | [5] 0.057

CPT1A (UniProt P50416)
inactive: [1] 0.042 | [2] 0.03 | [3] -0.004 | [4] 0.07 | [5] 0.011

DDX20 (UniProt Q9UHI6)
inactive: [1] -0.008 | [2] -0.064 | [3] -0.006 | [4] 0.027 | [5] 0.077

DARS (UniProt P14868)
UniProt P14868, sequence (P14868 whole entry, looked up): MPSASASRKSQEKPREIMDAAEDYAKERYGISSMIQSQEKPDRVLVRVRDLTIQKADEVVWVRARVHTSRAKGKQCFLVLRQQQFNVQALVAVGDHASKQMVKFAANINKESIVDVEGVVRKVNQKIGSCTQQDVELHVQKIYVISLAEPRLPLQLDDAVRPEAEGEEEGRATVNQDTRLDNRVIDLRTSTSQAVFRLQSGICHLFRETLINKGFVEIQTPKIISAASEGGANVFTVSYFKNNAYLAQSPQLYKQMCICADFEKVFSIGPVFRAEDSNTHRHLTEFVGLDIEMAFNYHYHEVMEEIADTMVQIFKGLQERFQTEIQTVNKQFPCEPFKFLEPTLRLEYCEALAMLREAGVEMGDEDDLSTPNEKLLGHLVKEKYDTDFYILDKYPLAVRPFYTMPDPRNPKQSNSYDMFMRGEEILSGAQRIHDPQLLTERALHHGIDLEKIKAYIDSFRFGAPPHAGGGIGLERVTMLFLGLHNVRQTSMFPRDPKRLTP
inactive: [1] -0.01 | [2] 0.001 | [3] 0.037 | [4] 0.043 | [5] 0.025

CYP51A1 (UniProt Q16850)
inactive: [1] 0.028 | [2] -0.105 | [3] -0.058 | [4] -0.028 | [5] -0.007

CIC (UniProt I3L2J0)
inactive: [1] -0.03 | [2] -0.034 | [3] -0.109 | [4] 0.042 | [5] -0.02

DERA (UniProt Q9Y315)
inactive: [1] 0.025 | [2] 0.012 | [3] -0.051 | [4] 0.061 | [5] 0.209

DDX39A (UniProt O00148)
UniProt O00148, sequence (O00148 whole entry, looked up): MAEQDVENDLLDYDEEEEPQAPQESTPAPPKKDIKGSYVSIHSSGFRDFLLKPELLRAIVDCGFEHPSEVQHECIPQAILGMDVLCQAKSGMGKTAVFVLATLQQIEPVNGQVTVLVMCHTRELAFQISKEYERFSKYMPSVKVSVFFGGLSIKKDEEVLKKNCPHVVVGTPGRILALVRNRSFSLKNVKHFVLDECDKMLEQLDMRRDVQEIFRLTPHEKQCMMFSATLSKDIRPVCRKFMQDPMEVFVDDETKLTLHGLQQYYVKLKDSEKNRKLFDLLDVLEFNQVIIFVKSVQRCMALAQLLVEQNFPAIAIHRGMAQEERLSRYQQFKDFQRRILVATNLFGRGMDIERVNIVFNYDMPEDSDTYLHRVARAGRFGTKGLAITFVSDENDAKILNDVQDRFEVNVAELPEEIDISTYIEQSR
inactive: [1] -0.022 | [2] -0.018 | [3] 0.02 | [4] -0.016 | [5] 0

CHEK2 (UniProt O96017)
inactive: [1] -0.02 | [2] -0.041 | [3] -0.016 | [4] 0.006 | [5] 0.014

CLPB isoform 2 (UniProt Q9H078)
UniProt Q9H078, sequence (Q9H078 whole entry, looked up): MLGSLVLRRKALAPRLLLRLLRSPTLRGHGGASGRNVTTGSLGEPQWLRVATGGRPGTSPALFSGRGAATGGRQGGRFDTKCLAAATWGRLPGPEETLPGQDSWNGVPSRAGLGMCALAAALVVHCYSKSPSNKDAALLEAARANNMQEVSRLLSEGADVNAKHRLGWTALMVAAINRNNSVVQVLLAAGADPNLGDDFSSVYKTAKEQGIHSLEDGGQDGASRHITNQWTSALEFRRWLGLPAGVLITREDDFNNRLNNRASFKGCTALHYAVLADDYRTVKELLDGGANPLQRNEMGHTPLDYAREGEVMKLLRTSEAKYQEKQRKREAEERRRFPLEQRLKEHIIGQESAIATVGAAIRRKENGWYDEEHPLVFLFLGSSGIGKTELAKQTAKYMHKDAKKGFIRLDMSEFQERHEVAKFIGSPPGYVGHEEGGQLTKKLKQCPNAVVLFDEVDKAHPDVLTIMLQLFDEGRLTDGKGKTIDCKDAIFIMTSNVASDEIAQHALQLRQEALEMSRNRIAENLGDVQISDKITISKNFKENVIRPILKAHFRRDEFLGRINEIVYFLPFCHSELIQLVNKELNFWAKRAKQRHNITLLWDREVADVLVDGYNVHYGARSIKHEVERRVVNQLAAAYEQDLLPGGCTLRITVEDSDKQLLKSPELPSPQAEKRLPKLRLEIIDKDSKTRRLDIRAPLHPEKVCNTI
inactive: [1] -0.031 | [2] -0.012 | [3] 0 | [4] 0.094 | [5] 0.079

CORO1A (UniProt P31146)
inactive: [1] -0.024 | [2] 0.021 | [3] 0.004 | [4] 0.078 | [5] -0.019

COQ8A (UniProt Q8NI60)
inactive: [1] 0.048 | [2] 0.065 | [3] 0.03 | [4] 0.007 | [5] 0

DIAPH1 (UniProt H9KV28)
inactive: [1] 0.009 | [2] 0.023 | [3] 0.007 | [5] -0.117

DHRS1 (UniProt Q96LJ7)
UniProt Q96LJ7, sequence (Q96LJ7 whole entry, looked up): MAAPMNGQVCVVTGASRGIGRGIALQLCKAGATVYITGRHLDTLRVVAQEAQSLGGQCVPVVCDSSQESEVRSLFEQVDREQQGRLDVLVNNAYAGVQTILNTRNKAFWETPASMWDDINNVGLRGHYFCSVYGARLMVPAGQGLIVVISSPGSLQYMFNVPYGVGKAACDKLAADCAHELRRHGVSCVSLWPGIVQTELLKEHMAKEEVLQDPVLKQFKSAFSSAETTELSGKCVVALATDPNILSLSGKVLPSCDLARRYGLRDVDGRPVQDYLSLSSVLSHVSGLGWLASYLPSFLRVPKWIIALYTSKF
inactive: [1] 0.15 | [2] -0.103 | [3] -0.015 | [4] 0.029 | [5] -0.107

CHURC1 isoform 2 (UniProt Q8WUH1)
UniProt Q8WUH1, sequence (Q8WUH1 whole entry, looked up): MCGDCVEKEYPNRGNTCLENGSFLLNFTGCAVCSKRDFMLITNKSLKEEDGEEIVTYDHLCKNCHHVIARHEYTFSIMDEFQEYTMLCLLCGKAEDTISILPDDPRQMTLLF
inactive: [1] 0.045 | [2] -0.05 | [3] -0.046 | [4] -0.014 | [5] -0.063

DMXL1 (UniProt Q9Y485)
inactive: [1] 0.011 | [2] 0.01 | [3] 0 | [4] -0.005 | [5] 0.016

CTNND1 isoform 3 (UniProt O60716)
inactive: [1] -0.021 | [2] 0.035 | [3] 0.058 | [4] 0.036 | [5] 0.028

CSNK1G3 (UniProt Q9Y6M4)
UniProt Q9Y6M4, sequence (Q9Y6M4 whole entry, looked up): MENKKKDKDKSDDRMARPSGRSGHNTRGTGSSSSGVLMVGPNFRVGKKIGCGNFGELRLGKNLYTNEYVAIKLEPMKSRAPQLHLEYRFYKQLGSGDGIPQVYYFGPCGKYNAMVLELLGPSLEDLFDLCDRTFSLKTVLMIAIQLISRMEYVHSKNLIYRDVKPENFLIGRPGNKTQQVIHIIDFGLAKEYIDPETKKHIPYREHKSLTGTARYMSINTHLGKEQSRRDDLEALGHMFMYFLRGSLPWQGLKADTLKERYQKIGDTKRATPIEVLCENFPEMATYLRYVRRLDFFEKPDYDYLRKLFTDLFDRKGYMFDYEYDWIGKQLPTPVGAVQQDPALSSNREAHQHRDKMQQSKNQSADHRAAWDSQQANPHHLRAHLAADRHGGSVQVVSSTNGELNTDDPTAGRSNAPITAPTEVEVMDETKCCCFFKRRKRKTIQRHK
inactive: [1] -0.041 | [2] 0.017 | [3] -0.013 | [4] 0.006 | [5] -0.03

CTNNBL1 (UniProt Q8WYA6)
inactive: [1] -0.003 | [2] 0 | [3] 0.004 | [4] -0.087 | [5] 0.073

COASY isoform 2 (UniProt Q13057)
inactive: [1] -0.049 | [2] -0.002 | [3] 0.03 | [4] 0.07 | [5] 0.01
